Source: PubChem (National Center for Advancing Translational Sciences (NCATS))
AmpC inh no detg = AmpC beta-lactamase inhibition without detergent; AmpC nitrocefin hydrolysis, absorbance 480 nm, 0.0001% Triton; actives 0.52% (n = 330,000); AID 485341; Potency, µM (titrated, usually from 57.1 µM), inactives show top-dose activity change, negative = inhibition, actives largely listed as inhibitors; P00811;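 further: plate controls were no compound for no effect and no enzyme for full effect; nearly all actives have a fitted effect of over 20% in size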
Target sequence (P00811 whole entry, looked up): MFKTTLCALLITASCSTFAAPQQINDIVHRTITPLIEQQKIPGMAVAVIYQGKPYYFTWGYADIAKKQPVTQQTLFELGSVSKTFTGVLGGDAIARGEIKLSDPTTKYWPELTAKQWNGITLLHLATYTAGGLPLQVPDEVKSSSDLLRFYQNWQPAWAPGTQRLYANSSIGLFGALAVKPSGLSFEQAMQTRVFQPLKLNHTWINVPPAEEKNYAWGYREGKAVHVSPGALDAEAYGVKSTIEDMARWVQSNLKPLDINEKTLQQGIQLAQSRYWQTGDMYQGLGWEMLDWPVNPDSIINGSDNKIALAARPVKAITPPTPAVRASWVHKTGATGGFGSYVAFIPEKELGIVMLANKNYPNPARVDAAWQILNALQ
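20 mM phosphate pH 7.0 + 0.01% (detergent screen) or 0.0001% Triton X-100; 5.3 nM AmpC reagent; cpd preinc 15 min RT; nitrocefin (800 uM stock) to start; A480 q20 s × 4 min; Activity was normalised to no-enzyme and no-compound control wells.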
AmpC detergent = blocks E. coli AmpC beta-lactamase in detergent assay | AID 485294 | Potency, µM (titrated, usually from 114 µM), for the others: at the highest dose activity change, negative = inhibition, usual class: inhibitors | AmpC hydrolysis of nitrocefin, absorbance 480 nm, 0.01% Triton | actives 0.041% (n = 370,000);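 further: 0% = no-compound wells and -100% = no-enzyme wells; nearly all actives have a fitted effect of over 25% in size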
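AmpC (5.3 nM in the dispensed reagent) in 20 mM phosphate pH 7.0 with 0.01% (detergent screen) or 0.0001% Triton X-100 was preincubated with compounds for 15 min at room temperature. Nitrocefin was then added from an 800 uM solution, and hydrolysis was followed at 480 nm.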
Pf growth 96h = inhibits malaria parasite growth, 96 h; P. falciparum luciferase reporter growth, 96 h; Potency, µM (highest dose often 28.7 µM), without a hit: at the top dose activity change, negative = inhibition, most hits filed as inhibitors; actives 6.9% (n = 320,000); AID 504834; further: on the % scale 0 is the no-effect control and ±100 the full control effect
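Compounds incubated with erythrocytes infected by luciferase-expressing P. falciparum (2% hematocrit, 0.05% parasitemia final) for 96 hours, 37 C in 5% CO2. Growth inhibition scored as decreased luciferase luminescence.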
SARS PLP yeast = inhibitors of SARS-CoV papain-like protease in yeast; Potency, µM (highest dose often 32.9 µM), for the others: at the highest dose activity, positive = growth rescue, usual class: activators; S. cerevisiae expressing SARS-CoV PLpro, growth rescue; actives 0.19% (n = 330,000); calls by dose curve; further: 0% is about no effect; nearly all actives have a fitted effect of over 55% in size
Sm TGR block = inhibitors of Schistosoma mansoni thioredoxin glutathione reductase; Q962Y6; purified TGR, DTNB reduction, TNB absorbance 405 nm; Potency, µM (doses to about 114 µM), without a hit: at the top dose activity change, negative = inhibition, most hits filed as inhibitors; actives 3% (n = 360,000); AID 485364; further: on the % scale 0 is the no-effect control and ±100 the full control effect; nearly all actives have a fitted effect of over 60% in size
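First, TGR (20 nM dispensed) and NADPH were mixed with compound. Second, a 15 min room-temperature incubation followed. Third, further NADPH and then DTNB were added to start the reaction. Finally, TNB absorbance was monitored kinetically.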
Pf growth 48h = P. falciparum growth inhibition at 48 hours (one generation) | P. falciparum luciferase growth in erythrocytes, 48 h | Potency, µM (doses to about 28.7 µM), for the others: at the top dose activity change, negative = inhibition, actives largely listed as inhibitors | actives 5.9% (n = 310,000) | AID 504832; further: on the % scale 0 is the no-effect control and ±100 the full control effect
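Erythrocytes infected with P. falciparum carrying an integrated firefly luciferase reporter (2% hematocrit, 0.1% parasitemia final) were exposed to compounds in RPMI 1640 with 0.5% Albumax at 37 C, 5% CO2. Growth inhibition was scored as reduced luminescence.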
* marks the source's active call; other numbers are inactive results; ? = inconclusive; nt = no result given; ! = a repeat was not active; [ ] = another dose, or the depositor's remark. A selection: hits, their analogues and other compounds. The true share with any hit is near 12%. Unless noted, the call rests on the fitted dose curve; in most records, active means well fitted curve in the direction sought with a large enough effect; inconclusive means small, poorly fitted or top-dose-only effect, or another doubt; inactive means no such curve, though single readings can be large; an effect the other way counts as inactive or inconclusive. Potency means the concentration at half of the fitted maximal effect.

SMILES	AmpC inh no detg	AmpC detergent	Pf growth 96h	SARS PLP yeast	Sm TGR block	Pf growth 48h
O=C(CCCN1C(=O)/C(=C\c2cccs2)SC1=S)Nc1ccc(C(=O)O)cc1	-11.8%	6.4%	?	1.9%	-12.6%	-7.8%
CNC1(C)[C@H]2CC[C@H](C2)C1(C)C (some centres not stated)	-0.9%	nt	nt	4.6%	nt	nt
CCN(CC)c1nn2c(=O)c(C(=O)NCc3cccc(OC)c3OC)cnc2s1	nt	24.3%	nt	nt	-3.9%	nt
Nc1ccc(Sc2cc(Cl)nc(N)n2)cc1	-32.2%	2.9%	2.2%	5.8%	2.6%	-15.5%
CC(C)(C)OC(=O)NCc1ccc(CNC(=O)c2nc[nH]c2C(=O)N2CCN(c3ccccc3)CC2)cc1	73.2%	-6.2%	-27.0%	-1.0%	-2.5%	13.1µM*
COc1ccc(C2=NS(=O)(=O)N(C)C(C(=O)N3CCCCC3)=C2)cc1OC	52.9%	5.7%	?	-2.9%	1.5%	-12.1%
COc1ccccc1CN(CC(=O)NCc1ccco1)C(=O)CNS(=O)(=O)c1ccccc1	-12.7%	5.4%	nt	-0.3%	50.1µM*	-16.4%
CC(C)(C)c1csc(N/N=C/c2ccc(O)cc2)n1	10µM*	-0.1%	?	7.2%	-26.9%	19.0%
CC(NC(=O)c1ccco1)C(=O)O (configuration not stated)	-2.5%	2.4%	43.0%	-1.1%	-0.3%	31.6%
Cc1c(OCC(=O)NCc2ccncc2)ccc2c3c(c(=O)oc12)CCCC3	4.3%	-1.2%	?	2.4%	-0.4%	19.6%
O=C(NCc1ccccc1)c1cccc2c1C(=O)c1ccc(/C=C/c3ccccc3)cc1S2(=O)=O	-45.7%	nt	nt	-0.7%	nt	nt
CCOC(=O)c1ccc(N=C2C(=S)N(c3ccc(C(=O)OCC)cc3)C(=N)N2/N=C/c2ccccc2)cc1	-58.1%	0.1%	10.4µM*	11.4%	-14.0%	?
CCCCn1nc2cc(C(=O)NCC34CC5CC(CC(C5)C3)C4)ccc2c1OC	0.8%	1.3%	14.7µM*	4.5%	15.6%	?
O=C(O)c1cc([N+](=O)[O-])c(Sc2nc3ccccc3[nH]2)c([N+](=O)[O-])c1	-16.6%	?	338.3%	0.8%	1.78µM*	nt
CCN1c2ccccc2N(C)C1(C)c1ccccc1 (configuration not stated)	33.5%	?	0.0%	-22.8%	35.5µM*	2.62µM*
Cc1cc(=O)[nH]c(N/N=C/C=C/c2ccccc2)n1	-18.4%	-6.2%	?	-2.5%	-8.9%	6.7%
CC(NC(=O)CCl)c1ccccc1Br (configuration not stated)	-13.1%	3.2%	1.47µM*	12.9%	15.8µM*	1.47µM*
O=C1N=C(N2CCOCC2)S/C1=C1\C(=O)N(Cc2ccccc2)c2ccccc21	-9.6%	-12.3%	?	-2.2%	0.0%	14.8%
Cc1ccccc1CS(=O)(=O)Cc1ccc(C(=O)NCCc2ccc(Cl)cc2)o1	nt	3.1%	nt	nt	-6.4%	nt
CCN1CCN(C(c2ccccc2)c2c(O)cc(C)n(Cc3ccco3)c2=O)CC1 (configuration not stated)	nt	4.5%	nt	nt	4.47µM*	nt
Cc1ccc(C2C=C(c3ccccc3)Nc3nc(N4C(=O)CCC4=O)nn32)cc1 (configuration not stated)	-6.8%[2.29 µM]	-11.9%	6.1%	0.8%	22.4µM*	14.3%
COc1cccc(-c2nc(CS(=O)(=O)CC(=O)Nc3ccccc3C)c(C)o2)c1	-1.8%	-5.3%	0.0%	-11.4%	-31.3%	-8.8%
CC(C)NC(=S)NN=C1c2ccccc2-c2ccccc21	-41.2%	-0.6%	?	-0.9%	-17.2%	-18.0%
C=CCOC(=O)C1=C(C)NC(SCC(=O)Nc2ccccc2)=C(C#N)C1c1ccco1 (configuration not stated)	9.7%	-1.4%	?	27.4%	-13.1%	9.28µM*
O=C(Nc1cc(C(F)(F)F)ccc1N1CCCCC1)c1cccc([N+](=O)[O-])c1	-20.5%	-1.1%	?	-2.4%	14.9%	14.7µM*
SMILES	AmpC inh no detg	AmpC detergent	Pf growth 96h	SARS PLP yeast	Sm TGR block	Pf growth 48h
C[C@@]12C(=O)N(Cc3ccccc3)CC(=O)N1[C@H]1c3cc(Cl)ccc3OC[C@@H]1[C@@H]2c1ccccc1	-0.8%	-2.6%	?	-1.2%	-3.4%	9.28µM*
O=C(COC(=O)/C=C/c1cccs1)Nc1nc(-c2cccc(Br)c2)cs1	6.31µM*	-1.7%	33.4%	-0.5%	-24.0%	-0.8%
CCN1CCc2c(C#N)c(N3CCCCC3)nc(N3CCOCC3)c2C1	51.0%	-3.3%	?	-9.1%	1.7%	?
O=C(Nc1cccc(S(=O)(=O)N2CCCC2)c1)c1cccc(S(=O)(=O)N2CCOCC2)c1	-31.5%	-4.7%	?	-2.4%	-2.7%	11.7µM*
COc1ccccc1N1CCN(CCCn2c(=S)[nH]c3ccccc3c2=O)CC1	-36.2%	-2.0%	20.8%	0.0%	-0.6%	7.38µM*
COc1ccccc1NC(=O)C(C)OC(=O)CC1CCCCC1 (configuration not stated)	0.6%	-5.5%	?	4.1%	-14.1%	13.1µM*
Cc1ccc2ncc(C(=O)Nc3ccc(F)cc3F)c(=O)n2c1	nt	25.8%	nt	nt	10.5%	nt
COc1cc(NS(=O)(=O)c2ccc(Nc3nc(-c4ccccn4)cs3)cc2)nc(OC)n1	-55.9%	4.7%	-6.3%	-0.7%	0.0%	9.5%
CCOC(=O)c1ccc2c(c1)n(CCCS(=O)(=O)[O-])c(/C=C/c1ccc(Cl)cc1)[n+]2CC	-0.8%	-7.4%	?	0.6%	-14.6%	9.28µM*
COc1cc(CNCCO)cc(Br)c1OCc1ccccc1Cl	78.1%	2.3%	11.7µM*	-4.6%	-3.3%	?
COC(=O)c1ccccc1NC(=O)c1ncoc1-c1ccco1	nt	-2.1%	nt	nt	-4.4%	nt
CCOc1ccc(CCNC(=O)c2ccc3c(c2)c(C)c(C)n3C)cc1	nt	-1.8%	nt	nt	-8.7%	nt
CC(C)(C)c1ccc(O)c(N=Cc2cc3c(cc2[N+](=O)[O-])OCO3)c1	-29.1%	-19.2%	86.1%	0.1%	-28.2%	?
CCOC(=O)/C=C/C(=O)Nc1ccc(S(=O)(=O)Nc2c(C)cc(C)cc2C)cc1	-48.5%	?	41.0%	2.5%	-9.0%	8.3%
COc1ccc(-n2c(SCC(=O)O)nnc2-c2ccc(NC(=O)c3ccccc3)cc2)cc1	-28.8%	-3.3%	18.2%	3.3%	0.0%	5.22µM*
O=C(Nc1nccs1)c1cccc(S(=O)(=O)N2CCCC2)c1	-27.6%	-10.3%	79.3%	3.9%	-3.3%	0.6%
CNS(=O)(=O)c1cccc(C(=O)OCCCOC(=O)c2cccc(S(=O)(=O)NC)c2)c1	-16.3%	4.4%	?	-2.6%	4.5%	8.2%
COc1cc(/C=C2\CCC/C(=C\c3ccc(O)c(OC)c3)C2=O)ccc1O	-11.2%	?	5.36µM*!	-11.0%	?	9.28µM*
